# Results filed as inconclusive are left out. A call without a number means that no potency is given here. A number with no mark means an inactive call. Activity calls are given as the source filed them. Calls come from the whole dose curve; as a rule, active = well fitted curve in the direction sought with a large enough effect; inconclusive = small, poorly fitted or top-dose-only effect, or another doubt; inactive = no such curve, though single readings can be large; an effect the other way counts as inactive or inconclusive.
# What was measured:
# [1] = target: Cellular tumor antigen p53 (Homo sapiens) (UniProt P04637); assay: Primary qHTS for small molecule compounds that upregulate eGFP-tagged delta133p53alpha (in N-terminal) cells. (AID 2060322); settings: NCI-H358 eGFP-delta133p53alpha fluorescence, 24 h; activation: stronger effect = higher value; note: nearly all actives have a fitted effect of over 75% in size; note: potency is the fitted concentration of half-maximal effect; for activation: series mostly up to about 56 µM
# Sequence of Cellular tumor antigen p53 (Homo sapiens) (P04637 whole entry, looked up): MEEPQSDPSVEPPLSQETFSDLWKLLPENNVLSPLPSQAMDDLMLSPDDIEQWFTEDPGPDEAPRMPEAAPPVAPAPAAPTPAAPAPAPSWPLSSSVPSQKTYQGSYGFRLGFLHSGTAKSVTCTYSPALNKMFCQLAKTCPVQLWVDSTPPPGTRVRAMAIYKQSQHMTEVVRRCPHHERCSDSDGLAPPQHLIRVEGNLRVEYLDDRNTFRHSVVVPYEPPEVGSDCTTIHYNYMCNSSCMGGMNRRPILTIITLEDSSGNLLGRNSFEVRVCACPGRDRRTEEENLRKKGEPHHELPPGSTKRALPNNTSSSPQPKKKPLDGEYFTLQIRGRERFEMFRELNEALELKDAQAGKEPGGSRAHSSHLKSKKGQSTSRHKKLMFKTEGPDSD
# In short: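 NCI-H358 cells pre-induced 24 h with 10 ng/ml doxycycline to express N-terminal eGFP-delta133p53alpha, then dosed 24 h at 37C without doxycycline; fixed, Hoechst-stained, GFP intensity by laser scanning cytometry, normalized to DMSO (0%) and 57.5 uM 5-azacytidine (100%).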
# [2] = target: Aldehyde dehydrogenase, mitochondrial (Homo sapiens) (UniProt P05091); assay: qHTS for Inhibitors of the Aldehyde Dehydrogenase Family (ALDH2) Primary screen (AID 2061308); note: nearly all actives have a fitted effect of over 55% in size
# [3] = target: Retinaldehyde dehydrogenase 3 (Homo sapiens) (UniProt P47895); assay: qHTS for Inhibitors of the Aldehyde Dehydrogenase Family (ALDH1A3) Primary screen (AID 2061315)
# [4] = target: Retinal dehydrogenase 2 (Homo sapiens) (UniProt O94788); assay: qHTS for Inhibitors of the Aldehyde Dehydrogenase Family (ALDH1A2) Confirmation screens (AID 2061314); note: nearly all actives have a fitted effect of over 65% in size; note: potency is the fitted concentration of half-maximal effect
# [5] = target: Aldehyde dehydrogenase 1A1 (Homo sapiens) (UniProt P00352); assay: qHTS for Inhibitors of the Aldehyde Dehydrogenase Family (ALDH1A1) Confirmatory screens (AID 2061316); note: nearly all actives have a fitted effect of over 65% in size; note: potency is the fitted concentration of half-maximal effect
# [6] = BET inhibitor-based combinations targeting novel dependencies in MECOM-rearranged (r) AML: SET-2 cell line (AID 2202231); settings: SET-2 AML cells viability, CellTiter-Glo luminescence, 48 h; viability: stronger effect = lower value, concentration not given here; note: potency is the fitted concentration of half-maximal effect; nearly all actives have a fitted effect of over 35% in size
# In short: (§1)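 Each compound was tested at eleven concentrations on cells seeded at 500/well. After two days' incubation, ATP-based luminescence reported viability; responses relative to DMSO and blank wells yielded AUC and cell-line-centred Z-AUC.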
# [7] = BET inhibitor-based combinations targeting novel dependencies in MECOM-rearranged (r) AML: OCI-AML3 cell line (AID 2202232); settings: Potency: OCI-AML3 viability; note: potency is the fitted concentration of half-maximal effect; nearly all actives have a fitted effect of over 35% in size
# In short: as §1
# [8] = BET inhibitor-based combinations targeting novel dependencies in MECOM-rearranged (r) AML: MV-4-11 cell line (AID 2202233); note: potency is the fitted concentration of half-maximal effect; nearly all actives have a fitted effect of over 45% in size
# In short: (§2)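 First, 500 cells per well were seeded; next, drugs were pinned as 11-point doses; then plates sat 48 hr in the incubator; finally CellTiter-Glo was added and luminescence read, with AUC and Z-AUC computed.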
# [9] = BET inhibitor-based combinations targeting novel dependencies in MECOM-rearranged (r) AML: HNT-34 cell line (AID 2202234); note: potency is the fitted concentration of half-maximal effect; nearly all actives have a fitted effect of over 35% in size
# In short: as §2
# [10] = BET inhibitor-based combinations targeting novel dependencies in MECOM-rearranged (r) AML: AML-191 cell line (AID 2202236; note: potency is the fitted concentration of half-maximal effect; nearly all actives have a fitted effect of over 35% in size)
# In short: as §1
# [11] = BET inhibitor-based combinations targeting novel dependencies in MECOM-rearranged (r) AML: AML-194 cell line (AID 2202237; note: potency is the fitted concentration of half-maximal effect; nearly all actives have a fitted effect of over 40% in size)
# In short: as §1
compound,measurement,setting,value
COC(=O)C1=CO[C@@H](O[C@@H]2O[C@H](CO)[C@@H](O)[C@H](O)[C@H]2O)[C@H]2[C@@H]1C=C[C@]21C=C([C@H](C)OC(=O)/C=C/c2ccc(O[C@@H]3O[C@H](CO)[C@@H](O)[C@H](O)[C@H]3O)cc2)C(=O)O1,activation,[1],-1.79%
same,Potency,[2],inactive
same,Potency,[3],inactive
C=C[C@H]1[C@H](O[C@@H]2O[C@H](CO[C@@H]3OC[C@](O)(CO)[C@H]3O)[C@@H](O)[C@H](O)[C@H]2O)OC=C2C(=O)OCC[C@H]21,activation,[1],5.36%
same,Potency,[2],inactive
same,Potency,[3],inactive
CC(C)=CCC/C(C)=C/CO[C@@H]1O[C@H](CO[C@@H]2O[C@@H](CO)[C@H](O)[C@H]2O)[C@@H](O)[C@H](O)[C@H]1O,activation,[1],-29.5%
same,Potency,[2],inactive
same,Potency,[3],inactive
O=C1NC(=O)C(c2cnc3ccccn23)=C1c1cn2c3c(cccc13)CN(C(=O)N1CCOCC1)CC2,Potency,[1],23.9 µM (active)
same,Potency,[2],inactive
same,Potency,[4],inactive
same,Potency,[5],12.7 µM (active)
same,Potency,[6],0.118 µM (active)
same,Potency,[7],3.32 µM (active)
same,Potency,[8],0.0934 µM (active)
same,Potency,[9],0.118 µM (active)
same,Potency,[10],0.525 µM (active)
same,Potency,[11],2.35 µM (active)
COc1cc(O)cc2c1C(=O)OC(C)CCCCCCC2 (configuration not stated),activation,[1],1.79%
same,Potency,[2],inactive
same,Potency,[4],inactive
same,Potency,[3],inactive
C[C@@H]1CN(Cc2ccccc2)C[C@H]1c1nc2c(cnn2C2CCOCC2)c(=O)[nH]1,activation,[1],18.8%
same,Potency,[2],inactive
same,Potency,[3],inactive
C=C(C(=O)O)C1CC(OC(=O)CC(C)CC)C2(C)CCCC(=C)C2C1 (configuration not stated),activation,[1],-13%
same,Potency,[2],inactive
same,Potency,[3],inactive
COC(=O)c1ccc(OC(CO)C(O)c2ccc(O)c(OC)c2)c(OC)c1 (configuration not stated),activation,[1],9.82%
same,Potency,[2],inactive
same,Potency,[4],inactive
COc1cc2c(cc1OC)CC(=O)N(CCCNC[C@H]1Cc3cc(OC)c(OC)cc31)CC2,activation,[1],-11.7%
same,Potency,[2],inactive
same,Potency,[3],inactive
CC(=O)OC1CCC2(C)C(CCC3(C)C2CC=C2C4C(C)C(C)CCC4(C)CCC23C)C1(C)C(=O)O (configuration not stated),activation,[1],-6.11%
same,Potency,[2],inactive
same,Potency,[3],inactive
C=C1C(=O)O[C@@H]2[C@H]1CC(=O)[C@H](C)[C@@](O)(C(=O)/C=C/C)[C@H]2OC(=O)C(C)CC (some centres not stated),Potency,[1],5.88 µM (active)
same,Potency,[2],inactive
same,Potency,[4],4.4 µM (active)
same,Potency,[3],inactive
same,Potency,[5],inactive
CC1=CC(=O)[C@]2(O[C@@H]3O[C@@H](C)[C@H](O)[C@@H](O)[C@H]3O)C=CO[C@@H](O[C@@H]3O[C@H](CO)[C@@H](O)[C@H](O)[C@H]3O)[C@H]12,activation,[1],-18.3%
same,Potency,[2],inactive
same,Potency,[3],inactive
C=C1C(=O)OC2/C=C(\C)CC/C=C(\C)CC(OC(C)=O)C12 (configuration not stated),Potency,[1],26.9 µM (active)
same,Potency,[2],inactive
same,Potency,[3],inactive
O=c1ccn(C2OC(CO)C(O)C2O)c(=O)[nH]1 (configuration not stated),activation,[1],17.6%
same,Potency,[2],inactive
same,Potency,[3],inactive
COc1ccc(-n2c(SCC#N)nc3sc4c(c3c2=O)CCCC4)cc1,activation,[1],-16.1%
same,Potency,[2],inactive
same,Potency,[3],inactive
CNc1nc(Nc2cn(C(C)(C)C#N)nc2C)ncc1C(F)(F)F,activation,[1],-23.2%
same,Potency,[2],inactive
same,Potency,[3],inactive
C/C=C/C=C/[C@@H]1O[C@](O)([C@H](CC)C(=O)NC/C=C/C=C(\C)[C@@H](OC)[C@@H](C)C2OC(/C=C/C=C/C=C(\C)C(=O)c3c(O)cc[nH]c3=O)[C@H](O)[C@@H]2O)[C@H](O)[C@H](O)C1(C)C (some centres not stated),activation,[1],-1.79%
same,Potency,[2],inactive
same,Potency,[3],inactive
O=C(O)c1ccnc2cc(C(OCC3CCC(F)(F)CC3)c3ccccc3Cl)[nH]c12 (configuration not stated),activation,[1],5.67%
same,Potency,[2],inactive
same,Potency,[3],inactive
CC(C)=C1C[C@@]2(C)C(=CC1=O)CC[C@@H](O)[C@@H]2C,activation,[1],4.58%
same,Potency,[2],inactive
same,Potency,[3],inactive
CCNC(=O)Nc1ccc(-c2nc3c(c(N4CCOCC4C)n2)CCN(C2COC2)C3)cc1 (configuration not stated),activation,[1],12.4%
same,Potency,[2],inactive
same,Potency,[3],inactive
COc1ccc(C2OCC3C(c4cc(OC)c5c(c4)OCO5)OCC23)cc1OC (configuration not stated),activation,[1],-8.4%
same,Potency,[2],inactive
same,Potency,[3],inactive
CC12CCC3C(C)(C)C(O)CCC3(C)C1Cc1c(oc(C(=O)O)cc1=O)O2 (configuration not stated),activation,[1],-9.92%
same,Potency,[2],inactive
same,Potency,[3],inactive
CN(C)C(=O)C(=O)c1cn(C)c2cc(Cl)c(C(=O)N3CCC(Cc4ccc(F)cc4)CC3)cc12,activation,[1],-10.7%
same,Potency,[2],inactive
same,Potency,[3],inactive
CC(=O)O[C@H]1CC[C@]2(C)[C@H]3CC[C@]4(C)Oc5oc(C)cc(=O)c5C[C@H]4[C@]3(C)CC[C@H]2C1(C)C,activation,[1],0%
same,Potency,[2],inactive
same,Potency,[3],inactive
